3CLpro inhibitor – SARS-CoV 3CLpro protease inhibition; P0C6X7; recombinant SARS-CoV 3CLpro, quenched FRET peptide cleavage; inhibition, % at 6 µM; 0.14% of 290,000 active; in the data active = inhibition above about 12%
BoNT F protease – inhibitors of Botulinum neurotoxin F light chain protease | Multiplex microsphere protease cleavage assay, flow cytometry | inhibition, % at 10 µM | 0.22% of 360,000 active; in the data active = inhibition above about 35%, passing the limit was not always enough; inconclusive = no clear call, values can overlap the other calls; also: plate controls were buffer without enzyme for full effect and enzyme alone for no effect
Anthrax LF prot – blocks Bacillus anthracis lethal factor protease; multiplex microsphere protease cleavage assay, LF; inhibition, % at 10 µM; AID 588501; 0.12% of 360,000 active; P15917; also: plate controls were buffer without enzyme for full effect and enzyme alone for no effect
BoNT-A LC inh2 – inhibitors of Botulinum neurotoxin A light chain protease; multiplex microsphere protease substrate cleavage, flow cytometry; inhibition, % at 10 µM; 0.17% of 360,000 active; AID 588499; also: plate controls were buffer without enzyme for full effect and enzyme alone for no effect
Bead autofluor – counter-screen for toxin protease inhibitors: compound fluorescence; compound autofluorescence counterscreen, microsphere flow cytometry; hits give high values; fluorescence intensity (concentration not given with the values); 3.1% of 360,000 active; AID 624483; in the data active = fluorescence intensity above about 16000; inconclusive = no clear call, values can overlap the other calls
VHR inh abs – inhibitors of human VHR1 phosphatase (DUSP3); AID 1654; 0.52% of 290,000 active; inhibition, % at 13.3 µM; recombinant VHR phosphatase, pNPP absorbance; in the data active = inhibition above about 50%
Active calls of the source: *; u = inconclusive; x = no result given. The list is not random: actives were taken first. Their share in the collection is about 3.9%. Rule as the data show it, unless noted: active = inhibition above about 30%; inconclusive = no clear call, values can overlap the other calls; inactive = below that.

SMILES	3CLpro inhibitor	BoNT F protease	Anthrax LF prot	BoNT-A LC inh2	Bead autofluor	VHR inh abs
COc1cc(NC(=O)CSc2nnc3n2C(C)(C)Cc2ccccc2-3)cc(OC)c1	-2	-4	0	-1	16774*	28
O=C(Nc1ccon1)C(Sc1ccccc1)c1ccccc1 (stereo not drawn)	-4	1	-3	u	23273*	12
CC(=O)Nc1nnc(S(=O)(=O)N2CCN(c3ccc(Cl)cc3[N+](=O)[O-])CC2)s1	1	2	2	0	4378	6
CNC(=O)c1cc(S(=O)(=O)N(C)C)ccc1Cl	0	0	-2	1	22686*	-2
COc1ccccc1NC(=O)c1ccccc1NC(=O)c1cc(Cl)ccc1NC(=O)c1ccco1	3	3	0	u	21221*	21
Cc1cc2cc(CNC(=S)Nc3ccc(OC(F)F)cc3)ccc2n1C	-2	-126	-111	66*	1428	0
O=C(CCCN1C(=O)c2ccccc2C1=O)NCc1cccnc1	-5	-3	-4	-1	22861*	18
CCOc1ccc(S(=O)(=O)N2CCC(C(=O)NCc3ccncc3)CC2)cc1C	2	-18	-9	-2	3841	22
CCCNC(=O)c1nn2cc(Br)cnc2c1Br	1	1	2	0	4358	15
COc1cccc(-n2c(C)c3c(OC)cccc(=O)c3c2C)c1	3	-10	-2	0	3614	8
O=C(NCCNCc1ccccn1)c1ccco1	2	1	-1	-1	2262	19
Cc1cc(C)c2[nH]c(C(=O)Nc3ccc(F)cc3Br)cc2c1	-1	6	6	0	3227	-47
CCc1ccc(N/C(SCc2ccccc2C)=C(/C#N)C(=O)NCc2ccco2)cc1	10	-4	-5	-2	17346*	16
CC(=O)Nc1ccc(S(=O)(=O)NC2(C(F)(F)F)NC(=O)N(C3CCCC3)C2=O)cc1 (stereo not drawn)	-2	-2	-2	0	22547*	5
Cn1c(SCC(=O)Nc2ccc3c(c2)OCO3)nnc1C(F)(F)F	x	9	-4	8	4329	x
CCn1c(CC(=O)Nc2ccccc2)nnc1SCC(=O)Nc1nnc(C)s1	0	-3	0	-1	6294	12
O=C(Nc1cccc([N+](=O)[O-])c1)c1ccc2nc(N3C(=O)CCC3=O)sc2c1	2	-8	0	u	21930*	3
Cc1ccc(NC(=S)N2CCCCCC2)c(C)c1	-3	-3	6	-2	6769	53*
Nc1nnc(SCC(=O)N2CCN(c3cccc(Cl)c3)CC2)n1-c1ccccc1	5	-3	-3	0	23616*	x
O=S(=O)(Nc1ccc(-c2nc3ccccc3o2)cc1)c1ccccc1	4	-7	-3	u	23226*	-5
COc1ncccc1C(=O)NCC(CC(=O)O)c1ccccc1 (stereo not drawn)	-2	-6	-8	-2	16335*	32
Clc1ccccc1OCCn1ccnc1	-2	3	2	0	20725*	14
COc1ccc(CN2CCN(S(=O)(=O)c3ccccc3)CC2)c(OC)c1OC	x	u	19	u	3426	x
CCc1ccc(C2=CC(c3cc(Br)ccc3F)n3ncnc3N2)cc1 (stereo not drawn)	1	-1	0	0	8197	-24
O=C(C1CCC(=O)N1Cc1ccc(F)cc1)N1CCC2(CC1)OCCO2 (stereo not drawn)	4	2	-1	0	2815	7
SMILES	3CLpro inhibitor	BoNT F protease	Anthrax LF prot	BoNT-A LC inh2	Bead autofluor	VHR inh abs
COc1ccccc1/C=C\C(=O)NCC(=O)N/N=C/c1ccc(O)cc1O	0	-3	0	0	4162	56*
O=C(COc1ccc(S(=O)(=O)NCc2ccccc2)cc1Cl)N1CCOCC1	0	0	0	0	23739*	-2
CC1CN(C(=O)C2(C)CC2(Br)Br)CC(C)O1 (stereo not drawn)	-3	-1	-4	0	7358	6
Cc1nc2c(C(=O)NCCC(C)C)c[nH]n2c(=O)c1Cl	-1	-4	-1	0	2097	6
CC1CN(S(=O)(=O)c2ccc(NC(=O)CCN3C(=O)c4ccccc4C3=O)cc2)CC(C)O1 (stereo not drawn)	5	-3	-4	-1	9908	-8
CCn1c(SCC(=O)N2CCCC2)nc2ccccc2c1=O	-7	4	-4	4	19212*	-14
O=S(=O)(c1ccc(Br)s1)n1cccn1	-1	1	-1	u	20761*	11
Cc1nn(C)c(C(=O)N2CCc3ccccc32)c1Cl	2	0	-1	u	21851*	0
Cc1ccc(S(=O)(=O)N2CCCCC2)cc1C(=O)NCCC1=CCCCC1	x	u	2	1	4532	x
COCCn1nnnc1CN(CCc1ccccc1)Cc1cc2cc(OC)ccc2[nH]c1=O	-2	7	6	12	14287	x
C[C@H]1CN([C@@H](C)CO)C(=O)CCCn2nncc2CO[C@@H]1CN(C)S(=O)(=O)c1cn(C)cn1	x	-5	-4	0	2810	x
CCCCCCC(=O)N/N=C1\CCCc2ccccc21	2	1	-6	-2	10202	-2
COc1ccc(/C=C/C(=O)NCc2cnn(C)c2C)cc1COc1ccc(Br)cc1	5	-4	-2	-2	23817*	1
CCc1nc2c(OCCOc3ccc(F)cc3)cccn2c1N(C)C(=O)CC(C)C	x	-5	-9	0	2883	x
CCOc1cc(CN2CCSCC2)ccc1O	1	-4	-3	-2	16487*	-10
CCOC(=O)C1(Cc2ccccc2)CCN(Cc2ccc3c(c2)OCCO3)CC1	0	0	6	0	4424	30
COc1ccc(N(C)C(=O)CCC(=O)Nc2ccc3nc(N4CCOCC4)cc(C)c3c2)c(OC)c1	-4	-2	-2	0	16645*	8
Cc1c(OCC(=O)NC2CC(C)(C)NC(C)(C)C2)ccc2c1oc(=O)c1ccccc12	-8	-1	-2	0	5386	53*
COc1ccc(N2CCN(C(=O)CSc3nnc4c(C)cc5ccc(C)c(C)c5n34)CC2)cc1	4	-6	-2	-6	21530*	6
O=C(Nc1ccc(-c2nc3ccccc3o2)cc1)C1CCCO1 (stereo not drawn)	-6	3	1	2	19183*	3
CCC(C)NC(=O)C1CC(c2ccc(OC)cc2)=NO1 (stereo not drawn)	-2	7	-8	6	20670*	24
C/C=C(/CCC1NCCc2c1[nH]c1ccccc21)[Si](C)(C)C (stereo not drawn)	x	-36	11	10	6313	x
CCOC(=O)CSc1ncc(OC)c(=O)[nH]1	1	5	9	0	10007	9

High-throughput results as filed in PubChem.
